# Results as given in PubChem BioAssay (NCI).
# About 79,000 compounds went through this panel and 15% of them were active in at least one assay; those are over-represented in the sample as a whole. Values without a mark were called inactive. Active and inactive are the calls of the source. Cut-off read from the data, not from the text of the source: active = growth inhibition above about 70%; inactive = the rest.
# How the values were obtained:
# [1] = NCI Yeast Anticancer Drug Screen. Data for the rad52 strain (AID 147);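 note: 0% = growth of vehicle-treated control cultures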; settings: S. cerevisiae rad52 mutant growth inhibition, hits give high values
# Method in brief: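 The repair-mutant yeast strain was incubated with compounds, then growth was read and inhibition derived relative to vehicle.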
# [2] = NCI Yeast Anticancer Drug Screen. Data for the wt1 strain (AID 149);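 note: 0% = growth of vehicle-treated wt1 cultures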; settings: S. cerevisiae wt1 strain (SPY 50644) growth inhibition, hits give high values
# Method in brief: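 Yeast wt1 strain exposed to compounds; growth inhibition measured relative to vehicle-treated controls.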
# [3] = NCI Yeast Anticancer Drug Screen. Data for the rad50EPP+ strain (AID 151);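 note: 0% = growth of vehicle-treated control cultures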; settings: S. cerevisiae rad50 mutant strain, hits give high values
# Method in brief: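 Vehicle-normalised growth inhibition; rad50EPP+ yeast strain, altered in DNA damage repair, compound-treated.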
# [4] = NCI Yeast Anticancer Drug Screen. Data for the mgt1 strain (AID 153); settings: S. cerevisiae mgt1 mutant growth inhibition, hits give high values
# Method in brief: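 Vehicle-normalized growth inhibition is determined in mgt1 yeast, a strain selected for a defined alteration in DNA repair or cell cycle control.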
# [5] = NCI Yeast Anticancer Drug Screen. Data for the rad50 strain (AID 155);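 note: 0% = growth of vehicle-only cultures of the same strain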; settings: S. cerevisiae rad50 strain growth inhibition, hits give high values
# Method in brief: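 Yeast carrying a defined DNA repair defect were exposed to test compounds, and growth was compared with vehicle-treated controls to give percent inhibition.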
# [6] = NCI Yeast Anticancer Drug Screen. Data for the mec2-1 strain (AID 157); settings: S. cerevisiae mec2-1 strain, hits give high values
# Method in brief: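 Mutant yeast (mec2-1) grown with compound; growth inhibition relative to vehicle control reported.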
# [7] = NCI Yeast Anticancer Drug Screen. Data for the rad14 strain (AID 159);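 note: 0% = growth of vehicle-treated control cultures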; settings: S. cerevisiae rad14 strain growth inhibition, hits give high values
# Method in brief: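 Yeast cells carrying a defined DNA-repair defect were exposed to compounds, and growth inhibition was calculated relative to vehicle-treated control cultures.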
# [8] = NCI Yeast Anticancer Drug Screen. Data for the sgs1 mgt1 strain (AID 161);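 note: 0% = growth of cultures given vehicle only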; settings: S. cerevisiae sgs1 mgt1 strain, hits give high values
# Method in brief: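 Percent growth inhibition was derived by comparing compound-exposed mutant yeast with vehicle-exposed cultures. The strain carries alterations in DNA damage repair.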
# [9] = NCI Yeast Anticancer Drug Screen. Data for the CLN2oe strain (AID 163);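 note: 0% = growth of vehicle-only control cultures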; settings: S. cerevisiae CLN2oe strain, hits give high values
# Method in brief: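 Compounds are applied to yeast harbouring a defined cell-cycle control change; reduced growth compared with vehicle-treated controls gives the value.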
# [10] = NCI Yeast Anticancer Drug Screen. Data for the cln2 rad14 strain (AID 165);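 note: 0% = growth equal to vehicle treated cultures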; settings: S. cerevisiae cln2 rad14 strain, hits give high values
# Method in brief: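 Readout is yeast growth inhibition versus vehicle-treated controls, using a strain with cln2 and rad14 alterations exposed to compound.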
# [11] = NCI Yeast Anticancer Drug Screen. Data for the bub3 strain (AID 167); settings: S. cerevisiae bub3 mutant strain, hits give high values
# Method in brief: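 Compounds were applied to a genetically altered yeast strain carrying a cell-cycle control defect. Growth inhibition was scored against vehicle-treated controls.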
# [12] = NCI Yeast Anticancer Drug Screen. Data for the wt2 strain (AID 169);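 note: 0% = growth of vehicle-treated yeast cultures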; settings: S. cerevisiae wt2 strain growth inhibition, hits give high values
# Method in brief: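 Against vehicle-treated controls, the growth of yeast exposed to each compound was compared, and the inhibition was recorded.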
# [13] = NCI Yeast Anticancer Drug Screen. Data for the mlh1 strain (AID 171);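 note: 0% = growth of vehicle-treated control cultures of the same strain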; settings: S. cerevisiae mlh1 strain growth inhibition, hits give high values
# Method in brief: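 Measured: yeast growth. Reference: vehicle-treated controls. Organism: strain with a defined alteration affecting DNA damage repair or cell cycle control, treated with compound.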
# [14] = NCI Yeast Anticancer Drug Screen. Data for the sgs1 strain (AID 173);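 note: 0% = growth of vehicle-only control cultures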; settings: S. cerevisiae sgs1 mutant, hits give high values
# Method in brief: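 Each compound was added to cultures of the altered yeast strain. Growth was recorded, and inhibition was derived by comparison with vehicle controls.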
# [15] = NCI Yeast Anticancer Drug Screen. Data for the mlh1 rad18 strain (AID 175); settings: S. cerevisiae mlh1 rad18 strain growth inhibition, hits give high values
# Method in brief: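 Genetically defined yeast (DNA repair-deficient) exposed to compounds; growth inhibition determined relative to vehicle.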
# [16] = NCI Yeast Anticancer Drug Screen. Data for the rad18 strain (AID 177); settings: S. cerevisiae rad18 mutant growth inhibition, hits give high values
# Method in brief: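 Vehicle-treated cultures served as the baseline for scoring compound-induced growth inhibition in DNA-repair-mutant yeast.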
# [17] = at 5.0 µM (retest, dose inferred, filed as 0.5)
# [18] = at 50.0 µM (retest, dose inferred, filed as 5.0)
compound,measurement,setting,value
CC1(C)CC(=O)C(C=NC(=S)C(N)=S)=C(O)C1,growth inhibition,[1]; at 1.2 µM,-47%
same,growth inhibition,[1]; at 3.7 µM,-57%
same,growth inhibition,[1]; at 11.0 µM,-63%
same,growth inhibition,[1]; at 33.0 µM,-49%
same,growth inhibition,[1]; at 100.0 µM,69%
same,growth inhibition,[2]; at 1.2 µM,-30%
same,growth inhibition,[2]; at 3.7 µM,-39%
same,growth inhibition,[2]; at 11.0 µM,-37%
same,growth inhibition,[2]; at 33.0 µM,-16%
same,growth inhibition,[2]; at 100.0 µM,21%
same,growth inhibition,[3]; at 1.2 µM,-43%
same,growth inhibition,[3]; at 3.7 µM,-49%
same,growth inhibition,[3]; at 11.0 µM,-46%
same,growth inhibition,[3]; at 33.0 µM,-51%
same,growth inhibition,[3]; at 100.0 µM,-25%
same,growth inhibition,[4]; at 1.2 µM,-13%
same,growth inhibition,[4]; at 3.7 µM,0%
same,growth inhibition,[4]; at 11.0 µM,3%
same,growth inhibition,[4]; at 33.0 µM,21%
same,growth inhibition,[4]; at 100.0 µM,84% (active)
same,growth inhibition,[5]; at 1.2 µM,-15%
same,growth inhibition,[5]; at 3.7 µM,-14%
same,growth inhibition,[5]; [17],-26%
same,growth inhibition,[5]; at 11.0 µM,-13%
same,growth inhibition,[5]; at 33.0 µM,6%
same,growth inhibition,[5]; [18],14%
same,growth inhibition,[5]; at 50.0 µM,15.5%
same,growth inhibition,[5]; at 100.0 µM,69%
same,growth inhibition,[6]; at 1.2 µM,-40%
same,growth inhibition,[6]; at 3.7 µM,-34%
same,growth inhibition,[6]; [17],-6%
same,growth inhibition,[6]; at 11.0 µM,-41%
same,growth inhibition,[6]; at 33.0 µM,-19%
same,growth inhibition,[6]; [18],22%
same,growth inhibition,[6]; at 50.0 µM,74.1% (active)
same,growth inhibition,[6]; at 100.0 µM,91% (active)
same,growth inhibition,[7]; at 1.2 µM,-18%
same,growth inhibition,[7]; at 3.7 µM,-7%
same,growth inhibition,[7]; at 11.0 µM,-16%
same,growth inhibition,[7]; at 33.0 µM,-18%
same,growth inhibition,[7]; at 100.0 µM,19%
same,growth inhibition,[8]; [17],-2%
same,growth inhibition,[8]; [18],8%
same,growth inhibition,[8]; at 50.0 µM,35.5%
same,growth inhibition,[9]; at 1.2 µM,-35%
same,growth inhibition,[9]; at 3.7 µM,-25%
same,growth inhibition,[9]; at 11.0 µM,-30%
same,growth inhibition,[9]; at 33.0 µM,-10%
same,growth inhibition,[9]; at 100.0 µM,96% (active)
same,growth inhibition,[10]; [17],23%
same,growth inhibition,[10]; [18],32%
same,growth inhibition,[10]; at 50.0 µM,10.3%
same,growth inhibition,[11]; at 1.2 µM,-30%
same,growth inhibition,[11]; at 3.7 µM,-20%
same,growth inhibition,[11]; [17],18%
same,growth inhibition,[11]; at 11.0 µM,-24%
same,growth inhibition,[11]; at 33.0 µM,-31%
same,growth inhibition,[11]; [18],38%
same,growth inhibition,[11]; at 50.0 µM,6.15%
same,growth inhibition,[11]; at 100.0 µM,91% (active)
same,growth inhibition,[12]; at 1.2 µM,-47%
same,growth inhibition,[12]; at 3.7 µM,-52%
same,growth inhibition,[12]; at 11.0 µM,-59%
same,growth inhibition,[12]; at 33.0 µM,-41%
same,growth inhibition,[12]; at 100.0 µM,20%
same,growth inhibition,[13]; at 1.2 µM,-31%
same,growth inhibition,[13]; at 3.7 µM,-26%
same,growth inhibition,[13]; at 11.0 µM,-9%
same,growth inhibition,[13]; at 33.0 µM,6%
same,growth inhibition,[13]; at 100.0 µM,91% (active)
same,growth inhibition,[14]; at 1.2 µM,-28%
same,growth inhibition,[14]; at 3.7 µM,-31%
same,growth inhibition,[14]; at 11.0 µM,-29%
same,growth inhibition,[14]; at 33.0 µM,-15%
same,growth inhibition,[14]; at 100.0 µM,65%
same,growth inhibition,[15]; [17],-7%
same,growth inhibition,[15]; [18],75% (active)
same,growth inhibition,[15]; at 50.0 µM,45.2%
same,growth inhibition,[16]; at 1.2 µM,-8%
same,growth inhibition,[16]; at 3.7 µM,-4%
same,growth inhibition,[16]; at 11.0 µM,-15%
same,growth inhibition,[16]; at 33.0 µM,-1%
same,growth inhibition,[16]; at 100.0 µM,70% (active)
O=C(C#Cc1ccccc1)Nc1ccccc1,growth inhibition,[1]; at 1.2 µM,-14%
same,growth inhibition,[1]; at 3.7 µM,-11%
same,growth inhibition,[1]; at 11.0 µM,-7%
same,growth inhibition,[1]; at 33.0 µM,23%
same,growth inhibition,[1]; at 100.0 µM,97% (active)
same,growth inhibition,[2]; at 1.2 µM,-1%
same,growth inhibition,[2]; at 3.7 µM,-10%
same,growth inhibition,[2]; at 11.0 µM,-6%
same,growth inhibition,[2]; at 33.0 µM,6%
same,growth inhibition,[2]; at 100.0 µM,95% (active)
same,growth inhibition,[3]; at 1.2 µM,-4%
same,growth inhibition,[3]; at 3.7 µM,4%
same,growth inhibition,[3]; at 11.0 µM,37%
same,growth inhibition,[3]; at 33.0 µM,70% (active)
same,growth inhibition,[3]; at 100.0 µM,92% (active)
same,growth inhibition,[4]; at 1.2 µM,-5%
same,growth inhibition,[4]; at 3.7 µM,-10%
same,growth inhibition,[4]; at 11.0 µM,-4%
same,growth inhibition,[4]; at 33.0 µM,58%
same,growth inhibition,[4]; at 100.0 µM,97% (active)
same,growth inhibition,[5]; at 1.2 µM,-20%
same,growth inhibition,[5]; at 3.7 µM,-25%
same,growth inhibition,[5]; [17],-147%
same,growth inhibition,[5]; at 11.0 µM,-17%
same,growth inhibition,[5]; at 33.0 µM,52%
same,growth inhibition,[5]; [18],20%
same,growth inhibition,[5]; at 50.0 µM,45.8%
same,growth inhibition,[5]; at 100.0 µM,97% (active)
same,growth inhibition,[6]; at 1.2 µM,-9%
same,growth inhibition,[6]; at 3.7 µM,-7%
same,growth inhibition,[6]; [17],-48%
same,growth inhibition,[6]; at 11.0 µM,-8%
same,growth inhibition,[6]; at 33.0 µM,-2%
same,growth inhibition,[6]; [18],-29%
same,growth inhibition,[6]; at 50.0 µM,33.6%
same,growth inhibition,[6]; at 100.0 µM,80% (active)
same,growth inhibition,[7]; at 1.2 µM,-3%
same,growth inhibition,[7]; at 3.7 µM,-9%
same,growth inhibition,[7]; at 11.0 µM,4%
same,growth inhibition,[7]; at 33.0 µM,67%
same,growth inhibition,[7]; at 100.0 µM,97% (active)
same,growth inhibition,[8]; [17],-57%
same,growth inhibition,[8]; [18],67%
same,growth inhibition,[8]; at 50.0 µM,64.7%
same,growth inhibition,[9]; at 1.2 µM,-10%
same,growth inhibition,[9]; at 3.7 µM,-13%
same,growth inhibition,[9]; at 11.0 µM,-14%
same,growth inhibition,[9]; at 33.0 µM,-5%
same,growth inhibition,[9]; at 100.0 µM,94% (active)
same,growth inhibition,[10]; [17],-64%
same,growth inhibition,[10]; [18],-42%
same,growth inhibition,[10]; at 50.0 µM,-13.2%
same,growth inhibition,[11]; at 1.2 µM,-10%
same,growth inhibition,[11]; at 3.7 µM,-7%
same,growth inhibition,[11]; [17],-74%
same,growth inhibition,[11]; at 11.0 µM,-7%
same,growth inhibition,[11]; at 33.0 µM,24%
same,growth inhibition,[11]; [18],-6%
same,growth inhibition,[11]; at 50.0 µM,15.4%
same,growth inhibition,[11]; at 100.0 µM,97% (active)
same,growth inhibition,[13]; at 1.2 µM,-15%
same,growth inhibition,[13]; at 3.7 µM,-12%
same,growth inhibition,[13]; at 11.0 µM,-9%
same,growth inhibition,[13]; at 33.0 µM,72% (active)
same,growth inhibition,[13]; at 100.0 µM,98% (active)
same,growth inhibition,[14]; at 1.2 µM,-9%
same,growth inhibition,[14]; at 3.7 µM,-3%
same,growth inhibition,[14]; at 11.0 µM,33%
same,growth inhibition,[14]; at 33.0 µM,88% (active)
same,growth inhibition,[14]; at 100.0 µM,99% (active)
same,growth inhibition,[15]; [17],-149%
same,growth inhibition,[15]; [18],-10%
same,growth inhibition,[15]; at 50.0 µM,38.9%
same,growth inhibition,[16]; at 1.2 µM,-9%
same,growth inhibition,[16]; at 3.7 µM,-12%
same,growth inhibition,[16]; at 11.0 µM,-9%
same,growth inhibition,[16]; at 33.0 µM,8%
same,growth inhibition,[16]; at 100.0 µM,94% (active)
